# Shiga toxin inh = blocks Shiga toxin action in Vero cells | Vero cells, Shiga toxin protein synthesis inhibition reporter | inhibition, % at 38.7 µM | hit rate 9.2% among 290,000 | AID 2315; in the data active = inhibition mostly above about 28%, no sharp cut-off; inactive = mostly below about 43%; also: 0% is about no effect
# Pf growth 48h = inhibits P. falciparum growth in the first generation, 48 h. hit rate 5.9% among 310,000. P. falciparum luciferase growth in erythrocytes, 48 h. Potency, µM (highest dose often 28.7 µM), inactives show at the highest dose activity change, negative = inhibition, usual class: inhibitors. AID 504832; also: potency is read from the fitted curve at half-maximal effect; % is scaled to controls: 0 for no effect and ±100 for the full control effect
#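 Firefly luciferase activity from engineered P. falciparum reports growth; inhibitors lower the luminescent signal. Cultures contained 2% hematocrit erythrocytes at 0.1% final parasitemia.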
# Pf growth 96h = inhibits malaria parasite growth, 96 h; P. falciparum luciferase reporter growth, 96 h; Potency, µM (titrated, usually from 28.7 µM), for the others: at the top dose activity change, negative = inhibition, usual class: inhibitors; hit rate 6.9% among 320,000; AID 504834; also: potency is read from the fitted curve at half-maximal effect; % is scaled to controls: 0 for no effect and ±100 for the full control effect
#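 P. falciparum expressing integrated firefly luciferase, in erythrocytes at 2% hematocrit, 0.05% parasitemia, incubated with compounds 96 h at 37 C, 5% CO2. Growth inhibition read as loss of luminescence; two-generation exposure targets delayed-death apicoplast inhibitors.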
# HCMV antiviral = inhibitors of human cytomegalovirus; HFF cells, HCMV-luciferase reporter, 72 h; stronger effect = lower value; activity change, negative = inhibition, % at 57.5 µM; hit rate 4.5% among 410,000; AID 1259415; in the data active = activity change below about -60%; inconclusive = no clear call, values can overlap the other calls; inactive = above about -39%; also: % is scaled to controls: 0 for no effect and ±100 for the full control effect
#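 Cell-based, HFFs, 1000 cells/well, 16 h 37C; cpds in DMSO + HCMV-luc, MOI 1 PFU/cell; 72 h 37C; OneGlo luminescence after 5 min RT; norm. to buffer vs Salinomycin 10uM.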
# CHX counter = counter-screen hit for Shiga toxin inhibitors, cycloheximide | max response, % | cell reporter, cycloheximide protein synthesis inhibition counterscreen | hit rate 12% among 300,000 | AID 2314; in the data active = max response mostly above about 13%, no sharp cut-off; inactive = mostly below about 14%; also: read at 38.3 µM for the half of the compounds with a filed dose; 0% is about no effect
# * hit, by the source's call; i = inactive; ? = inconclusive; . = no result shown; + = active, no number. Sampled rows, rich in hits. Any-hit rate of the full collection: about 20%. Unless noted, calls follow the shape of the dose curve; as a rule, active = well fitted inhibition curve with a large enough effect; inconclusive = small, poorly fitted or top-dose-only effect, or another doubt; inactive = no such curve, though single readings can be large or run the other way.
SMILES,Shiga toxin inh,Pf growth 48h,Pf growth 96h,HCMV antiviral,CHX counter
O=C(CCCc1ccccc1)NCCS(=O)(=O)N1CCN(c2ccccc2F)CC1,.,2%,9%,9,.
CCc1ccc(C(=O)Nc2cccc(-c3nc4cc(C(C)C)ccc4o3)c2)cc1,.,.,.,14,.
CC1OC(Oc2c(-c3cc(O)c(O)c(O)c3)oc3cc(O)cc(O)c3c2=O)C(O)C(O)C1O (centres undefined),-7,9.3µM*,-102%,?,1
CCc1ccc(Nc2nc3c(S(=O)(=O)c4cccc(Cl)c4)nnn3c3ccsc23)cc1,.,.,.,6,.
Cc1oc2ncnc(N3CCCCC3)c2c1C(=O)NCC1CCN(Cc2ccc(F)cc2)CC1,.,.,.,9,.
O=C(COc1ccccc1)N/N=C/c1ccc([N+](=O)[O-])o1,9,8.3µM*,10µM*,-71*,11*
CC(C)(CC(=O)O)CC(=O)N1CCCN(c2nccc(C(F)(F)F)n2)CC1,-5,-2%,0%,-33,3
CC1Cc2ccccc2N1CC(=O)NC(=O)NCc1ccccc1 (centres undefined),7,-3%,-14%,-28,25
CSc1ncc(-c2ccc(Cl)cc2)[nH]1,76*,255%,193%,-13,45*
Cc1ccc(OCc2cc(C(=O)N3CCCC(O)C3)no2)cn1 (centres undefined),23*,30%,?,0,20*
CCOc1ccc(N(CC(=O)Nc2ccc(F)c(F)c2)S(=O)(=O)c2c(C)noc2C)cc1,-9,-25%,0%,-63*,0
Fc1ccc(-c2nnc(-c3ccc(Cl)cc3)o2)cc1,46*,.,57%,54,18*
CC1CCCN(c2ccc(C(=O)Nc3cccnc3)cc2[N+](=O)[O-])C1 (centres undefined),48*,-15%,5%,?,20
O=C(NC1CCCCCC1)c1cc(S(=O)(=O)N2CCOCC2)ccc1N1CCCCC1,12,?,6.6µM*,1,-3
Cc1cc(Cl)c(S(=O)(=O)N2CCSCC2)cc1OCC(=O)NC1CCCCC1,-9,.,11%,-95*,3
O=C(CN1CCc2ccccc2C1)Nc1ccc(Br)cc1,18,.,-25%,14,15
O=C(c1nnc(-c2ccccc2)o1)C1CC1,97*,8%,34%,-11,37*
COc1ccc2c(c1OC)C(=O)N(c1cccc(C)c1)C2,49*,172%,-20%,193,41*
O=C(CN1CCCCCC1)NC(c1ccccc1)c1ccccc1,.,?,?,?,6
CCOc1cc(CNC(=O)c2cc(-c3ccccc3)n[nH]2)cc(OCC)c1OCC,.,.,.,-10,.
Cc1c(C(=O)N2CCCC2)oc2c1-c1nn(CC(=O)NCc3ccccc3F)cc1CC2,.,.,.,-64*,.
COc1ccc([C@@H]2[C@@H]3C(=O)N(C(C)(C)C)C(=O)[C@@H]3[C@]3(Cc4ccc(Cl)cc4)C(=O)N(c4ccc(C)cc4)C(=O)N23)cc1,.,13µM*,6.6µM*,2,.
Cn1c(SCC(=O)Nc2ccc(Br)cn2)nnc1C1CC1,19,-12%,-4%,7,2
Cc1ccc(N2C(=O)N(CC(=O)NCc3ccccc3Cl)C(=O)C2C)cc1 (centres undefined),10,10µM*,-9%,1,10
CC(C)CCn1c(=S)[nH]c2ncccc2c1=O,0,6%,?,37,2
SMILES,Shiga toxin inh,Pf growth 48h,Pf growth 96h,HCMV antiviral,CHX counter
Cc1ccsc1CN(C)C(=O)c1ccc(Oc2ccccc2)cc1,63*,12%,-26%,31,18*
Cn1nc(C(F)(F)F)c2cc(C(=O)Nc3ccc(F)cc3)sc21,-1,?,?,-18,1
COc1ccc(/C=N/NC(=O)c2cccc(C(=O)N/N=C/c3ccc(OC)c(OC)c3)n2)cc1OC,-5,-6%,1%,?,-3
COc1ccc(N(C(=O)c2snc(C(N)=O)c2N)C(C(=O)NCC2CCCO2)c2ccc(C)o2)cc1OC (centres undefined),-6,8.3µM*,45%,43,-3
O=C(O)CNC(=O)c1ccccc1I,-10,2%,12%,11,-5
Cc1cccc(N=C2NN=C(c3ccccc3F)CS2)c1C,51*,-31%,0%,-32,34*
O=C(NCCc1ccccc1)c1ccccc1NC(=O)C1CCCO1 (centres undefined),67*,101%,?,-25,30*
CCN1c2ccccc2-c2nc(SCC(=O)Nc3cccc(C(F)(F)F)c3)ncc2S1(=O)=O,.,.,.,-27,.
C[C@@H]1CN([C@H](C)CO)C(=O)CCCn2nncc2CO[C@H]1CN(C)S(=O)(=O)c1ccc2ccccc2c1,.,.,.,-20,.
CCOC(=O)N(C)c1c(CC)nc2c(OCc3cc(Cl)cc(Cl)c3)cccn12,.,.,.,26,.
Cc1cc(=O)n2nc(N3CCCC(C(=O)NCCc4ccc(Cl)cc4)C3)sc2n1 (centres undefined),-5,-19%,?,-28,-2
CC1=CCC(C(=O)O)C(C(=O)Nc2ccc(-c3nc4ccc(C)cc4s3)cc2)C1 (centres undefined),104*,243%,i,-38,54*
C=CCN([C@@H](CC(C)C)C(=O)OC)S(=O)(=O)N(CC=C)[C@@H](CC(C)C)C(=O)OC,.,4.7µM*,?,-14,.
COc1ccc(S(=O)(=O)N2CCN(c3ccccc3)CC2)cc1-c1noc(C)n1,-9,.,.,?,6
CCC(C)Nc1nc2c(c(=O)[nH]c(=O)n2C)n1CCCc1ccccc1 (centres undefined),-6,-8%,4.1µM*,28,-1
CCCn1c(=N)n(CC(O)COc2ccc(C)cc2)c2ccccc21 (centres undefined),-7,2.1µM*,5.2µM*,-6,-4
CCOc1ccc(N(CC(=O)NC2CCCCC2)C(=O)CCC(=O)Nc2cc(C)ccn2)cc1,-13,?,27%,-12,-7
CCOCC(=O)Nc1ccc(C(=O)Nc2ccccc2Cl)cc1,31,45%,78%,49,26*
Cn1c(SCc2nc3ccccc3c(=O)[nH]2)nc2ccccc21,53,11%,-12%,-34,17*
COc1cc(C2c3c(oc4c(C)cc(C)cc4c3=O)C(=O)N2Cc2cccnc2)ccc1O (centres undefined),.,.,.,-11,.
Cc1cccc(NC(=S)N(CCc2ccncc2)C(C)C)c1C,23,19%,?,9,-2
COc1ccc(NC(=O)c2ccco2)c([N+](=O)[O-])c1,35*,132%,-10%,6,20*
CC12CCC(C(=O)Nc3ccccc3)(C(Br)C1=O)C2(C)C (centres undefined),-2,-15%,?,?,-3
CCN(CC)S(=O)(=O)c1ccc(N2CCOCC2)c(NC(=O)C(=O)c2c(-c3ccccc3)cc3ccccn23)c1,-15,6.6µM*,.,-27,-2
Cc1ccc(NS(=O)(=O)c2cc(C(=O)NCCCN(C)C)ccc2Cl)cc1Cl,.,6.6µM*,?,6,.
CN(C)c1ccc(CN2CCc3nc(N4CCN(c5ccccn5)CC4)ncc3C2)cc1,.,.,.,-29,.
O=C(Nc1cc(S(=O)(=O)N2CCOCC2)ccc1N1CCCC1)c1cc(F)c(F)cc1Cl,.,?,2%,-26,.
COc1ccc(CNC(=O)Cc2csc3ccccc23)cc1OC,.,.,.,110,.
COc1ccc2nc(N3CCC(O)CC3)c(C#N)cc2c1,92,35%,-4%,41,36*
Cc1ccc(CNC(=O)CCCn2c(=O)c3ccccc3n(Cc3ccc(Cl)cc3)c2=O)cc1,.,.,.,6,.

# Screening results from PubChem BioAssay.
